Experimental data taken from PubChem BioAssay (NCATS).
Records with an inconclusive call do not appear. A call without a number means that no potency is given here. Values without a mark were called inactive. Calls of active or inactive are those of the source. Calls come from the whole dose curve; as a rule, active = well fitted cell-killing curve with a large enough effect; inconclusive = small, poorly fitted or top-dose-only effect, or effect the other way; inactive = flat fitted curve, though single readings scatter.

Columns and labels:
Experiment in all cases: Primary qHTS to identify gynecologic anti-cancer compounds using libraries of approved drugs and bioactive compounds (AID 1345084); note: nearly all actives have a fitted effect of over 55% in size
Details in all cases: Gynecologic cancer cell panel viability, ATPlite luminescence, 48 h; series mostly up to 57.5 µM
JEG-3 = test system: JEG-3
Summary of the method: (§1)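 In this quantitative HTS, cell killing is estimated from loss of ATP-dependent luciferase light. Cells see five compound concentrations over a 48 h exposure.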

OV90 = test system: OV90
Summary of the method: as §1

PA-1 = test system: PA-1
Summary of the method: as §1

SKOV3 = test system: SKOV3
Summary of the method: as §1

Tov-21-G = test system: Tov-21-G
Summary of the method: as §1

Tov112D = test system: Tov112D
Summary of the method: as §1
Potency is the fitted concentration of half-maximal effect.

| SMILES | Potency (JEG-3) | Potency (OV90) | Potency (PA-1) | Potency (SKOV3) | Potency (Tov-21-G) | Potency (Tov112D) | activity change, negative = cytotoxicity (JEG-3) | activity change, negative = cytotoxicity (OV90) | activity change, negative = cytotoxicity (PA-1) | activity change, negative = cytotoxicity (SKOV3) | activity change, negative = cytotoxicity (Tov-21-G) | activity change, negative = cytotoxicity (Tov112D) |
| --- | --- | --- | --- | --- | --- | --- | --- | --- | --- | --- | --- | --- |
| CC1(C)C2CC=C(COC3OC(COC4OCC(O)(CO)C4O)C(O)C(O)C3O)C1C2 (centres undefined) | inactive | inactive | inactive | inactive | inactive | inactive | – | – | – | – | – | – |
| COC(=O)CCSCc1ccc(-c2onc(C)c2NC(=O)OC(C)c2ccccc2Cl)cc1 (centres undefined) | inactive | inactive | inactive | inactive | inactive | inactive | – | – | – | – | – | – |
| C/C=C(/COC(=O)/C(C)=C/C)C(=O)OC(CC)c1ccc(OC)c(OC)c1 (centres undefined) | inactive | inactive | inactive | inactive | inactive | inactive | – | – | – | – | – | – |
| COc1cc2occc2c(O[C@@H]2O[C@H](CO)[C@@H](O)[C@H](O)[C@H]2O)c1CCC(=O)O | inactive | inactive | inactive | inactive | inactive | inactive | – | – | – | – | – | – |
| CC(C)CC(=O)OC1OC=C(CO[C@@H]2O[C@H](CO)[C@@H](O)[C@H](O)[C@H]2O)C2CC(O)C(O)(CO)C12 (some centres undefined) | inactive | inactive | inactive | inactive | inactive | inactive | – | – | – | – | – | – |
| CC1=C(/C=C/C(C)=C\C=C\C(C)=C/C(=O)O)C(C)(C)CCC1 | inactive | inactive | inactive | inactive | inactive | inactive | – | – | – | – | – | – |
| C=CCC1=C[C@]2(OC)[C@H](C)[C@@H](c3ccc(O)c(OC)c3)O[C@]2(OC)CC1=O | inactive | inactive | inactive | inactive | inactive | inactive | – | – | – | – | – | – |
| O=C(/C=C/c1ccc(O)cc1)N[C@@H](Cc1ccc(O)cc1)C(=O)O | inactive | inactive | inactive | inactive | inactive | inactive | – | – | – | – | – | – |
| CC1=CC(=O)CC(C)(C)[C@H]1/C=C/C(CO)O[C@@H]1O[C@H](CO)[C@@H](O)[C@H](O)[C@H]1O (some centres undefined) | inactive | inactive | inactive | inactive | inactive | inactive | – | – | – | – | – | – |
| CCc1cccc(CC)c1NC(=O)c1nn(C)c2c1CCc1cnc(Nc3ccc(C(=O)NC4CCN(C)CC4)cc3OC(F)(F)F)nc1-2 | inactive | inactive | inactive | inactive | inactive | inactive | – | – | – | – | – | – |
| C[C@]1(CO)CCC[C@]2(C)C3=C(CCC12)COC3 (some centres undefined) | inactive | inactive | inactive | inactive | inactive | inactive | – | – | – | – | – | – |
| CC1=CC(=O)CC(C)(C)C1/C=C/C(C)O[C@@H]1O[C@H](CO)[C@@H](O)[C@H](O)[C@H]1O[C@@H]1OC[C@](O)(CO)[C@H]1O (some centres undefined) | inactive | inactive | inactive | inactive | inactive | inactive | – | – | – | – | – | – |
| CC(C)=CCC/C(C)=C/CO[C@@H]1O[C@H](CO)[C@@H](OC(=O)/C=C/c2ccc(O)cc2)[C@H](O[C@@H]2O[C@@H](C)[C@H](O)[C@@H](O)[C@H]2O)[C@H]1O | inactive | inactive | inactive | inactive | inactive | inactive | – | – | – | – | – | – |
| CCCC(=O)O[C@@H]1[C@@H]2[C@@H](OC(C)=O)[C@]3(C)C(=O)[C@H]4[C@@H](OC(C)=O)C(C)(C)C[C@H]4[C@]3(C)C(=O)[C@@]2(OC(C)=O)C[C@@H]1C | inactive | inactive | inactive | inactive | inactive | inactive | – | – | – | – | – | – |
| Cc1cccc(Oc2cnc(=O)[nH]c2)c1 | inactive | inactive | inactive | inactive | inactive | inactive | – | – | – | – | – | – |
| COc1cc(Nc2nc3ccccc3nc2NS(=O)(=O)c2ccc(NC(=O)c3ccc(OC)c(C)c3)cc2)cc(OC)c1 | inactive | inactive | inactive | inactive | inactive | inactive | – | – | – | – | – | – |
| Nc1ncnc2c([C@@H]3N[C@H](CO)[C@@H](O)[C@H]3O)c[nH]c12 | inactive | inactive | inactive | inactive | inactive | inactive | – | – | – | – | – | – |
| C[C@@]12C[C@]3(O)O[C@H](O1)[C@]1(COC(=O)c4ccccc4)[C@H]3C[C@@]12O[C@@H]1O[C@H](CO)[C@@H](O)[C@H](O)[C@H]1O | inactive | inactive | inactive | inactive | inactive | inactive | – | – | – | – | – | – |
| CON(C)C(=O)[C@H](O)[C@H](Cc1ccccc1)NC(=O)c1cc2cc(Cl)ccc2[nH]1 | inactive | inactive | inactive | inactive | inactive | inactive | – | – | – | – | – | – |
| CC1(C)CC[C@]2(C(=O)OC3OC(CO)C(O)C(O)C3O)CC[C@]3(C)C(=CCC4[C@@]5(C)CC[C@H](OC6OC(C(=O)O)C(O)C(OC7OC(CO)C(O)C(O)C7O)C6O)C(C)(C)C5CC[C@]43C)C2C1 (some centres undefined) | – | – | – | – | – | – | 1.51% [at 11.6 µM] | 9.69% [at 11.6 µM] | 4.28% [at 11.6 µM] | -1.26% [at 11.6 µM] | -2.48% [at 11.6 µM] | 6.25% [at 11.6 µM] |
| C/C=C/C=C/[C@@H]1O[C@](O)([C@H](CC)C(=O)NC/C=C/C=C(\C)[C@@H](OC)[C@@H](C)C2OC(/C=C/C=C/C=C(\C)C(=O)c3c(O)cc[nH]c3=O)[C@H](O)[C@@H]2O)[C@H](O)[C@H](O)C1(C)C (some centres undefined) | inactive | inactive | inactive | inactive | inactive | inactive | – | – | – | – | – | – |
| CC(=O)C1=CCC2C3CCC4CC(O[C@@H]5O[C@H](CO)[C@@H](O[C@@H]6O[C@@H](C)[C@H](O)[C@@H](O)[C@H]6O)[C@H](O)[C@H]5O[C@@H]5O[C@H](CO)[C@@H](O)[C@H](O)[C@H]5O)CCC4(C)C3CCC12C (some centres undefined) | inactive | inactive | inactive | inactive | inactive | inactive | – | – | – | – | – | – |
| Cc1c(NC(=O)c2cc(C(N)=O)nc3cc(F)ccc23)c(C(F)(F)F)nn1Cc1ccc(C#N)cc1 | inactive | inactive | inactive | 2.24 µM (active) | inactive | inactive | – | – | – | – | – | – |
| CC12CCC3c4ccc(O)cc4CCC3C1CC(OC1OC(C(=O)O)C(O)C(O)C1O)C2O (centres undefined) | inactive | inactive | inactive | inactive | inactive | inactive | – | – | – | – | – | – |
